# From the supplement of paper PMC11732987, “Enantioselective OTUD7B fragment discovery through chemoproteomics screening and high-throughput optimisation” (Communications Chemistry, 2025)
# Unmarked numbers belong to inactive results.
# What was measured:
# Assay in all cases: log2 ratio of Biotin-Ahx-Ub-VS probe labelling (fragment/DMSO); higher = less target engagement (more negative = stronger competition), active = hit call of the paper (q ≤ 0.05, log2 ratio ≤ -1)
# Settings in all cases: compound concentration: 200 uM; treatment time: 3 h
# UniProt O00507 = target: UniProt O00507
# Outline: (§1)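 Labelling with Biotin-Ahx-Ub-VS (0.5 µM final, 1 h) followed a 3 h triplicate treatment of HEK293T lysate (495 µg per sample, Tris/CHAPS/IGEPAL buffer with protease inhibitors) with fragment at 200 µM or vehicle. Labelled DUBs were NeutrAvidin-enriched, digested with LysC and trypsin, and run by diaPASEF LC-MS/MS. The values, average log2 fragment/vehicle ratios by unpaired t-test, come from global-median-normalised Spectronaut label-free quantities. Proteins with ≥2 unique peptides were used.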
# UniProt P51784 = target: UniProt P51784
# Outline: as §1
# UniProt Q5T2D3 = target: T1, UniProt Q5T2D3
# T1 sequence (whole entry): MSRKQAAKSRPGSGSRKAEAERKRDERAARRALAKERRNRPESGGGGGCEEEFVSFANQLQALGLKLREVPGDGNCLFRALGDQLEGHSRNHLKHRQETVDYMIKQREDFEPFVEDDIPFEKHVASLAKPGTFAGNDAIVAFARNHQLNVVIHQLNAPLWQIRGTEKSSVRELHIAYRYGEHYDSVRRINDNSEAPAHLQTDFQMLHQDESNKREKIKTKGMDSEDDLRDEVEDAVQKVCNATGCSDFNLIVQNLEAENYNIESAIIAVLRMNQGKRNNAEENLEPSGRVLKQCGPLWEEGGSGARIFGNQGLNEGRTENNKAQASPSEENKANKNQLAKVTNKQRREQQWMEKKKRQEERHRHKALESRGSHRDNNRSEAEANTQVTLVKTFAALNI
# Outline: as §1
# UniProt Q8TE49 = target: T2, UniProt Q8TE49
# T2 sequence (whole entry): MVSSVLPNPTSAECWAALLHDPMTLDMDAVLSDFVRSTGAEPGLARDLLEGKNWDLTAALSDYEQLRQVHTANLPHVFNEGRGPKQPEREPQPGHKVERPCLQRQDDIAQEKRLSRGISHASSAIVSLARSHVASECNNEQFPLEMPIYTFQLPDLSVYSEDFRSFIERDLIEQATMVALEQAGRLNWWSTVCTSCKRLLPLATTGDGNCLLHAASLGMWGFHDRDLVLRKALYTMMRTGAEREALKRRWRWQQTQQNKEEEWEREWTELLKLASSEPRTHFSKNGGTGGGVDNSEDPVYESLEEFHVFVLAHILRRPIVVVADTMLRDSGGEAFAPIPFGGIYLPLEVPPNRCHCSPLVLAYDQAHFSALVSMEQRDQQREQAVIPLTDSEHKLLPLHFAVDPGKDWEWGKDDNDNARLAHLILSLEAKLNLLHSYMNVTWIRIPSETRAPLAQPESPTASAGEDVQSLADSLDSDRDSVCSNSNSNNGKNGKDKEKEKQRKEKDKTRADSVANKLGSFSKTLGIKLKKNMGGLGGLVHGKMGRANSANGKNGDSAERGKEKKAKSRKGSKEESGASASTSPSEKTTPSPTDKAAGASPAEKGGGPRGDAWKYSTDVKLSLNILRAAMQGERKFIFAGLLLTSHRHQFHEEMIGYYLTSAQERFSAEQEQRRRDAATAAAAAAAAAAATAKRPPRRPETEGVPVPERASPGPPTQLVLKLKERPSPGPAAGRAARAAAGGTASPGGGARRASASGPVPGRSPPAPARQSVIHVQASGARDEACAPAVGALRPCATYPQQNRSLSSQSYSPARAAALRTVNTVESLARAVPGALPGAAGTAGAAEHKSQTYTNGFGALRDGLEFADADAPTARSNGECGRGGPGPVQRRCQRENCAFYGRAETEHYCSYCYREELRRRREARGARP
# Outline: as §1
# UniProt Q9P2H5 = target: T3, UniProt Q9P2H5
# T3 sequence (whole entry): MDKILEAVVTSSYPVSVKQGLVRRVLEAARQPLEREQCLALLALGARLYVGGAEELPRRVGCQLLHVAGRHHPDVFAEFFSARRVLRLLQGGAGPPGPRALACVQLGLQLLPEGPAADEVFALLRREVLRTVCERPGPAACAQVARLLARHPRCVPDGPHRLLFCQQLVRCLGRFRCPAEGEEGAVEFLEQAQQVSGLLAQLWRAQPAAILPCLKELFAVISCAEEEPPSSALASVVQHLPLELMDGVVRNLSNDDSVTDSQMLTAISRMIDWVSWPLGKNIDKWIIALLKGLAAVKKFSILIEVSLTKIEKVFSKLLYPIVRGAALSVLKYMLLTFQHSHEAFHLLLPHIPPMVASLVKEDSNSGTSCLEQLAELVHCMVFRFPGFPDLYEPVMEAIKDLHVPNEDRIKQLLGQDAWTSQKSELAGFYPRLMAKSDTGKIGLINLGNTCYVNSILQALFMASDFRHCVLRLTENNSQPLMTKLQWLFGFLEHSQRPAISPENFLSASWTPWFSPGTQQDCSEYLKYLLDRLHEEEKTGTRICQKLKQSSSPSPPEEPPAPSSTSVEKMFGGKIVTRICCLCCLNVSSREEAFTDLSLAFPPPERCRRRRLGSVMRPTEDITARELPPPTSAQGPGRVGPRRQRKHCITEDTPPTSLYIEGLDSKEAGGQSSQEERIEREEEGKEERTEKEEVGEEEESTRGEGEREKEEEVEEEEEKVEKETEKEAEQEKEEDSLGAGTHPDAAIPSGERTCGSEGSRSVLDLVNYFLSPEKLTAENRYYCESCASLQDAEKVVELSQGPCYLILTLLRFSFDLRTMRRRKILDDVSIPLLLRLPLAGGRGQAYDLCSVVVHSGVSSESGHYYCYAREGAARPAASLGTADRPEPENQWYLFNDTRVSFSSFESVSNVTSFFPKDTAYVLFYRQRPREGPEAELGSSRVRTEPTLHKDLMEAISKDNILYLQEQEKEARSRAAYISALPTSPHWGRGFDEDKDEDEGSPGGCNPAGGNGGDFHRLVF
# Outline: as §1
# UniProt Q9UGI0 = target: T4, UniProt Q9UGI0
# T4 sequence (whole entry): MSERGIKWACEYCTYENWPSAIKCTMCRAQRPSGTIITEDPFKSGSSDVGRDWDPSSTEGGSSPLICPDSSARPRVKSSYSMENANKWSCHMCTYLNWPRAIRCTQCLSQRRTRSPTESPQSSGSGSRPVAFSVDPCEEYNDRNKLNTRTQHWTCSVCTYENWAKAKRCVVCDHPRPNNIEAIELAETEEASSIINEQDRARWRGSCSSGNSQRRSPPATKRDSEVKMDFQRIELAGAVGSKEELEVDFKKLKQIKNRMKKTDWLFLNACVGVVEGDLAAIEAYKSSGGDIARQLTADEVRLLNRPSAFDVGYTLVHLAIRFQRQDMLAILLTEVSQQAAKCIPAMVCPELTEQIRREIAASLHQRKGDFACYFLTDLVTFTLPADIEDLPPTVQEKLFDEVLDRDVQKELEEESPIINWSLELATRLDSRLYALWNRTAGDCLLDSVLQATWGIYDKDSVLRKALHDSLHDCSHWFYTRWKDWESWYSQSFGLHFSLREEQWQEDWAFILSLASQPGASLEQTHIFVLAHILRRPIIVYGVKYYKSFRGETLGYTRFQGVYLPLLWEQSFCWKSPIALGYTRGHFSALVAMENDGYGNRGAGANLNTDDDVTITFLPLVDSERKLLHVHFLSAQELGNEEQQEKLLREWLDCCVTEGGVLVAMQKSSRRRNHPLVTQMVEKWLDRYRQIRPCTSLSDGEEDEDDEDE
# Outline: as §1
# YOD1 = target: T5, YOD1 (UniProt Q5VVQ6)
# T5 sequence (whole entry): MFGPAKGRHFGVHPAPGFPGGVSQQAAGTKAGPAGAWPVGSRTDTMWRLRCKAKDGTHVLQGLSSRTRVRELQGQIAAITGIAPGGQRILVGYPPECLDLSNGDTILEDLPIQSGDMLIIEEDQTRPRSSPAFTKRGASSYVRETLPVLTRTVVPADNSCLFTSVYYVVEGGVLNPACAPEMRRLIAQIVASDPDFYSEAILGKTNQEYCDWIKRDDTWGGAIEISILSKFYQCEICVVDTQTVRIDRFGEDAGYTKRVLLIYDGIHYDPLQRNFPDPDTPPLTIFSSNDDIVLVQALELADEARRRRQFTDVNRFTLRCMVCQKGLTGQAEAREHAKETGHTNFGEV
# Outline: as §1
# Chain of UniProt P51784 (P51784 whole entry): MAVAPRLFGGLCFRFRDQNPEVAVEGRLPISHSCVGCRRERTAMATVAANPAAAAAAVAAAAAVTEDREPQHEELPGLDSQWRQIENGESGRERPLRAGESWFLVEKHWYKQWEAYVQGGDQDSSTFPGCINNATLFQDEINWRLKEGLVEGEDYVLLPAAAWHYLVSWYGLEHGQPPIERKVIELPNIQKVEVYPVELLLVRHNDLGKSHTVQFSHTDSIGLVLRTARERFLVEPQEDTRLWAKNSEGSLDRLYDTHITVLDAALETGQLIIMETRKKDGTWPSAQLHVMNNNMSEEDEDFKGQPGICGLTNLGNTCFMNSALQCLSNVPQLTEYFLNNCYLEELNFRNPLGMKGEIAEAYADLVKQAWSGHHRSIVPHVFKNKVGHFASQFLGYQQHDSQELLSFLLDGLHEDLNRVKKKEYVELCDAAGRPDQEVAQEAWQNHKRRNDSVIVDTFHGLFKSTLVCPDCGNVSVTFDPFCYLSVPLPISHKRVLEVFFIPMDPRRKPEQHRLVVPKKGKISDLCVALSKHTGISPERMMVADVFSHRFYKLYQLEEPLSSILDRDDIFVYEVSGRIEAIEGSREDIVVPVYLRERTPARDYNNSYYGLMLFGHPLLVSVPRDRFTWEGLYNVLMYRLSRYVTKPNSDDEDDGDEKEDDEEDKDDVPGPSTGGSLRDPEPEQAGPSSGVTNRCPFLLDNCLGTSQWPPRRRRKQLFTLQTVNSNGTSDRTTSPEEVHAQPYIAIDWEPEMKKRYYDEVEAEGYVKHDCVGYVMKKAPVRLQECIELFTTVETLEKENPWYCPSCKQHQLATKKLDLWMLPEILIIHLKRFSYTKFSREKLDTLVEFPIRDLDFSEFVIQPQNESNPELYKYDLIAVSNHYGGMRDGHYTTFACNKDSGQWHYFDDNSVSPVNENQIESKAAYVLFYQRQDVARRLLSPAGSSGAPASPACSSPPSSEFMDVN
# Chain of UniProt O00507 (O00507 whole entry, the tested form may be a part): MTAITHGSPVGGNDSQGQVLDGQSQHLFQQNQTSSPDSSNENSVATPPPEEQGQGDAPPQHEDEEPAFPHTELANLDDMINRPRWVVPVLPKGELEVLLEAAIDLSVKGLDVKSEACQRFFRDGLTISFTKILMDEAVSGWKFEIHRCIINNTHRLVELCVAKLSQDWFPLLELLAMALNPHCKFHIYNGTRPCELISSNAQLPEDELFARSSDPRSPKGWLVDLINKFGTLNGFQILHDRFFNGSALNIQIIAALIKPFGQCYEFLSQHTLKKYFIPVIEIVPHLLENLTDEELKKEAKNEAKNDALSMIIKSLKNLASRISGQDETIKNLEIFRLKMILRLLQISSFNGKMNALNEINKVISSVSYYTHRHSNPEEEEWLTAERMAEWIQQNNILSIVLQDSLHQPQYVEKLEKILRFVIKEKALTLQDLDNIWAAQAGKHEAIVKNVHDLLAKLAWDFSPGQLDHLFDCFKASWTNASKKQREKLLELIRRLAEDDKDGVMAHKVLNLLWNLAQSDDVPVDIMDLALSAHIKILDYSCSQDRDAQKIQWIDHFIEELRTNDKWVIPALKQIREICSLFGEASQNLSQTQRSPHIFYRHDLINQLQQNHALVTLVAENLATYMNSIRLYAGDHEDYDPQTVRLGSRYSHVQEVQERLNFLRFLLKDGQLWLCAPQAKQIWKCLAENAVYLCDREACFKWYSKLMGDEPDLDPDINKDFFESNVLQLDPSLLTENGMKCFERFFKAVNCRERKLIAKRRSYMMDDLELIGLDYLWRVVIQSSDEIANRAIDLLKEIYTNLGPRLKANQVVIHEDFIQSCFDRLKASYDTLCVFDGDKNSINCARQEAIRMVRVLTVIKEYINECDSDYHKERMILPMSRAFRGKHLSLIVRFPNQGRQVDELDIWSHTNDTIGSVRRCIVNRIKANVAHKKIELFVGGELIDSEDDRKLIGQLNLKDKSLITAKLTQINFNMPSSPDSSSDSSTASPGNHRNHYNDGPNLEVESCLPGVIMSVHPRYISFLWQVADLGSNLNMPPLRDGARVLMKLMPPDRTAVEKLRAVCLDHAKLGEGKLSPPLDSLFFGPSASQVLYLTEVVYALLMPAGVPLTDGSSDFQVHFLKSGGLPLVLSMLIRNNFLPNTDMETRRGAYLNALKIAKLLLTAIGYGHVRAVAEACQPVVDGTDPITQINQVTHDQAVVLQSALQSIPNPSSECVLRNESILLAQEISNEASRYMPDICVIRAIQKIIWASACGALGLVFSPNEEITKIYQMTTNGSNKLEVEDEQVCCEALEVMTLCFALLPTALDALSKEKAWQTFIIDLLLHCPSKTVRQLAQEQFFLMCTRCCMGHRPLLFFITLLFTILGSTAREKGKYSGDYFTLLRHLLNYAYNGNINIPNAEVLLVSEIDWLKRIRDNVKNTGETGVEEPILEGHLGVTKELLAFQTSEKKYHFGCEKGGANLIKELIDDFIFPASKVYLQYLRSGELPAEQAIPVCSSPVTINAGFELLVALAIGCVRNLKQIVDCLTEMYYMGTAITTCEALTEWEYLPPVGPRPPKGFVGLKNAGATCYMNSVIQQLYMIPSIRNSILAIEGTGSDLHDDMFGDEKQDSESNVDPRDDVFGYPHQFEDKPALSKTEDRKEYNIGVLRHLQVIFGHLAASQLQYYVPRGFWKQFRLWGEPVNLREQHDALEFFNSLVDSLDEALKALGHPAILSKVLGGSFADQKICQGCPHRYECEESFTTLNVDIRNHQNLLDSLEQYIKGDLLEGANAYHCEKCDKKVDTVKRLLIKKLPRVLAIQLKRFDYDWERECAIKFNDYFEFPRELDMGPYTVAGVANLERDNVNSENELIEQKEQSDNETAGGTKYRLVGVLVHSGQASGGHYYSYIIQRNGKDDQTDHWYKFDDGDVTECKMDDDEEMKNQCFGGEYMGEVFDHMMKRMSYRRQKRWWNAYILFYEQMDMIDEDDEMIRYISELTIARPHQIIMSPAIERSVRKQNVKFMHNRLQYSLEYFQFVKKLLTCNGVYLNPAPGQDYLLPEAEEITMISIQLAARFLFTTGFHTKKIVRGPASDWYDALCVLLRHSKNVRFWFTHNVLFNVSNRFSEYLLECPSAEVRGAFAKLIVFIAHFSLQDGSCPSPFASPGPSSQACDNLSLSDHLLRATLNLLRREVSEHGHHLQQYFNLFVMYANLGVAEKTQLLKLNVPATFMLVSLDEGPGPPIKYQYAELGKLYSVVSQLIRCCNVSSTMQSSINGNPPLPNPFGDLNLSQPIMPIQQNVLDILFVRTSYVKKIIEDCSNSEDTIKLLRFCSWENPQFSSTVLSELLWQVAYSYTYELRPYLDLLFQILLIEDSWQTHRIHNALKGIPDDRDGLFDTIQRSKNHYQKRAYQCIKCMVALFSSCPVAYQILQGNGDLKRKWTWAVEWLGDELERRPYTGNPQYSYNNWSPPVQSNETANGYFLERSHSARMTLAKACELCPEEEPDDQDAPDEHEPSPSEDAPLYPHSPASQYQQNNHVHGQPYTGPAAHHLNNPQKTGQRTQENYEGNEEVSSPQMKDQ
Structure (SMILES),log2 ratio of Biotin-Ahx-Ub-VS probe labelling (UniProt O00507),log2 ratio of Biotin-Ahx-Ub-VS probe labelling (UniProt P51784),log2 ratio of Biotin-Ahx-Ub-VS probe labelling (UniProt Q5T2D3),log2 ratio of Biotin-Ahx-Ub-VS probe labelling (UniProt Q8TE49),log2 ratio of Biotin-Ahx-Ub-VS probe labelling (UniProt Q9P2H5),log2 ratio of Biotin-Ahx-Ub-VS probe labelling (UniProt Q9UGI0),log2 ratio of Biotin-Ahx-Ub-VS probe labelling (YOD1)
O=C(CCl)Nc1cccc(C(=O)N2CCSCC2)c1,-0.587,-0.172,-0.17,-0.399,0.0593,-0.309,-0.58
O=C(CCl)NCCC1COCCO1 (stereo not drawn),-0.31,0.182,-0.163,-0.547,-0.0395,-0.194,-0.308
O=C(CCl)N1CCOC2(CCC2)CC1,-0.268,-0.147,-0.0132,-0.472,-0.184,-1.19 (active),-0.0502
CC1(NC(=O)CCl)CCS(=O)(=O)C1 (stereo not drawn),-0.402,-0.612,-0.858,-1.44 (active),-0.61,-0.698,-0.754
O=C(CCl)NC1CCS(=O)(=O)c2ccccc21 (stereo not drawn),-0.00358,-0.174,-0.342,-1.2 (active),-0.644,-0.564,0.0479
COc1cc(Cl)c(C)cc1NC(=O)CCl,-0.429,-0.107,-0.258,-0.622,-0.319,-1.23 (active),-0.11
O=C(CCl)NCCC1=CCCCC1,0.347,0.0951,-0.215,-0.191,-0.0991,-0.159,0.16
Cc1cc(Cl)ccc1NC(=O)CCl,0.519,-0.115,-0.142,-0.396,-0.193,-0.477,-0.175
Cc1conc1C1CN(C(=O)CCl)C1,-0.553,-0.677,-0.923,-1.71 (active),-0.584,-0.885,-1.1 (active)
O=C(CCl)Nc1ccc2c(c1)OC(F)(F)O2,-0.0305,0.0816,-0.375,-0.815,-0.115,-0.637,-0.0381
Cc1nc(CN2CCN(C(=O)CCl)CC2)cs1,-0.246,-0.106,-0.213,-0.382,-0.401,-0.214,-0.111
Cl.Cn1cnc2cc(CNC(=O)CCl)ccc21,0.245,-0.209,-0.0728,-0.354,-0.126,-0.308,0.0476
O=C(CCl)N1CC=C(c2c[nH]c3ccccc23)CC1,-1.28 (active),-0.291,-0.405,-0.72,-0.734,-1.14 (active),-0.219
Cc1ccc(C(=O)NCCNC(=O)CCl)cc1,-0.256,0.00304,-0.199,-0.373,-0.35,-0.456,-0.0895
CN(CCc1ncc(Br)cn1)C(=O)CCl.Cl,-0.225,-0.0725,-0.508,-1.75 (active),-0.437,-0.752,0.0394
Cc1ccc(CC(NC(=O)CCl)c2ccccn2)cc1.Cl (stereo not drawn),-0.0403,0.188,0.254,0.237,-0.00516,-0.0851,0.248
O=C(CCl)NC1CCC2(CC1)OCCO2,-0.379,-0.104,-0.473,-0.565,-0.399,-0.544,-0.297
N#Cc1ccccc1N1CCN(C(=O)CCl)CC1,-0.534,-0.515,-0.687,-1.29 (active),-0.617,-2.22 (active),-0.448
CCC(NC(=O)CCl)c1ccc(Cl)cc1 (stereo not drawn),0.32,0.0791,-0.182,-0.735,-0.319,-0.279,0.188
